The record followed here is PubChem BioAssay (NCATS).

The experiment has as its target Luciferin 4-monooxygenase (Photinus pyralis) (UniProt P08659). The experiment in a line: Biochemical firefly luciferase enzyme assay for NPC (AID 624030).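 Note: purified P. pyralis luciferase at 10 nM with luciferin and ATP substrate; series mostly up to about 59 µM; nearly all actives have a fitted effect of over 70% in size.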 The procedure, abridged: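 Direct inhibition of firefly luciferase enzyme (10 nM final, 50 mM Tris Acetate) assessed by luminescence within 5 minutes. Percent activity scaled between DMSO and PTC124 positive control, with concentration-effect curves classified by fit quality and response.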

Records with an inconclusive call do not appear. Where a call stands in place of a potency, no number is given. Activity calls are given as the source filed them. Calls come from the whole dose curve; as a rule, active = well fitted inhibition curve with a large enough effect; inconclusive = small, poorly fitted or top-dose-only effect; inactive = flat fitted curve, though single readings scatter.

Sequence of Luciferin 4-monooxygenase (Photinus pyralis) (P08659 whole entry, looked up): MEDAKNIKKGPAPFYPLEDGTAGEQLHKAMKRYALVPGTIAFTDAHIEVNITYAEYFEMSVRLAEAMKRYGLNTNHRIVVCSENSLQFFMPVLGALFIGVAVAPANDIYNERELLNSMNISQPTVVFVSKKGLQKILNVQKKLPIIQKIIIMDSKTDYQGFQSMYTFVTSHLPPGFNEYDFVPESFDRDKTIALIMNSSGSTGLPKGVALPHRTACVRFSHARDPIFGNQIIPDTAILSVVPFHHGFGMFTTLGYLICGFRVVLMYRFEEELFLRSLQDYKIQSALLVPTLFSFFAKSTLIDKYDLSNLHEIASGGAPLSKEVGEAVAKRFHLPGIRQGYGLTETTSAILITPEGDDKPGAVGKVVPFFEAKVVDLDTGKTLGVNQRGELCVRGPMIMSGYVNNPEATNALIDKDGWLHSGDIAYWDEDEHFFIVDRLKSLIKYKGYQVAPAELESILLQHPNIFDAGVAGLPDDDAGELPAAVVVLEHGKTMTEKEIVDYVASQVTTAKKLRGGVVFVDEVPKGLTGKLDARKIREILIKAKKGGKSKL

Turning to `CN(Cc1ccc(C(C)(C)C)cc1)c1cccc2ccccc12`, the Potency result was “inactive”.
`COc1cc([C@@H]2c3cc4c(cc3[C@@H](O[C@@H]3O[C@H]5CO[C@H](C)O[C@H]5[C@H](O)[C@@H]3O)[C@H]3COC(=O)[C@H]23)OCO4)cc(OC)c1OP(=O)(O)O`: the Potency result was “inactive”.
For `CCCCC/C=C/C/C=C/CCCCCCCC(=O)NC(C)c1ccccc1` (centres undefined) the value was “inactive”.
Turning to `O=S(=O)(O)OCC1OC(OC2(COS(=O)(=O)O)OC(COS(=O)(=O)O)C(OS(=O)(=O)O)C2OS(=O)(=O)O)C(OS(=O)(=O)O)C(OS(=O)(=O)O)C1OS(=O)(=O)O` (centres undefined), the Potency result was “inactive”.
